MARV entry inh – qHTS for inhibitors of binding or entry into cells for Marburg Virus; Marburg virus pseudotyped entry inhibition, cell reporter; Potency, µM (series often up to 37.8 µM), usual class: inhibitors; 300,000 compounds, 1.8% hits; calls by dose curve; tested in HEK293 cells
Lassa entry inh – qHTS for Inhibitors of binding or entry into cells for Lassa Virus; Lassa virus pseudotype entry inhibition, cell reporter; Potency, µM (series often up to 37.9 µM), most hits filed as inhibitors; 300,000 compounds, 1.2% hits; calls by dose curve; tested in HEK293 cells; note: nearly all actives have a fitted effect of over 50% in size
VACV mCherry inh – qHTS for Stage-Specific Inhibitors of Vaccinia Orthopoxvirus: mCherry Reporter Primary qHTS; Vaccinia virus mCherry reporter infection, fluorescence; Potency, µM (series often up to 36.5 µM), hits mostly inhibitors; 310,000 compounds, 0.63% hits; calls by dose curve; tested in A549 cells; note: nearly all actives have a fitted effect of over 35% in size
Sm TGR inh – qHTS Assay for the Inhibitors of Schistosoma Mansoni Peroxiredoxins; purified TGR, DTNB reduction, TNB absorbance 405 nm; Potency, µM (series often up to 114 µM), hits mostly inhibitors; 360,000 compounds, 3% hits; active = well fitted inhibition curve with a large enough effect; inconclusive = small, poorly fitted or top-dose-only effect; inactive = no such curve, though single readings can be large or run the other way; note: nearly all actives have a fitted effect of over 60% in size
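TGR 20 nM + NADPH 100 uM (dispensed conc.), cpd preinc 15 min RT; start with NADPH (500 uM addition) then DTNB (15 mM addition). Kinetic TNB absorbance, 405 nm filter. Four-parameter Hill fit across titration.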
FMDV antiviral – High Throughput Screening for Foot and Mouth Disease Virus Antivirals; AID 1159524, 2015; 410,000 compounds, 1.2% hits; Potency, µM (highest dose often 57.9 µM), most hits filed as inhibitors; FMDV antiviral cell-based qHTS; calls by dose curve; tested in HEK293T cells; note: read-out not given here; nearly all actives have a fitted effect of over 45% in size
VACV Venus inh – qHTS for Stage-Specific Inhibitors of Vaccinia Orthopoxvirus: Venus Reporter Primary qHTS. Vaccinia virus Venus reporter expression, fluorescence. Potency, µM (top dose mostly 36.5 µM), usual class: inhibitors. 330,000 compounds, 0.46% hits; calls by dose curve; tested in A549 cells; note: nearly all actives have a fitted effect of over 30% in size
A number is an active result; i = inactive; ? = inconclusive; nt = no result given; [ ] = dose if it differs, or a comment. Hits are enriched below; roughly 5.4% of the tested compounds scored in any of these assays.

SMILES	MARV entry inh	Lassa entry inh	VACV mCherry inh	Sm TGR inh	FMDV antiviral	VACV Venus inh
Cc1cc(-c2nc3ncccc3o2)ccc1NC(=O)c1ccc(Cl)cc1	i	i	i	89µM	i	i
CCOC(=O)C1CCN(C(=O)CCCn2c(=O)c3cccn3c3cccnc32)CC1	i	i	i	79.4µM	i	i
O=C(O)/C=C/C(=O)Nc1ccc(O)cc1	nt	nt	nt	?	i	nt
O=C(c1cccc(Cn2cccn2)c1)N1CCC(n2c(C3CCCO3)nc3cc(C(F)(F)F)ccc32)CC1 (configuration not stated)	nt	nt	i	nt	i	i
COc1cccc(Cn2ncc3c4sc(B(O)O)cc4n(C)c3c2=O)c1	nt	nt	nt	i	nt	nt
O=C(Nc1cccc2nsnc12)c1ccc(-c2ccc(Br)cc2)o1	i	i	?	35µM	i	?
COc1ccc(Cl)cc1CN1C(=O)NC2(CCCCCC2)C1=O	i	i	i	i	i	i
CC(=O)Nc1ccccc1-c1nc2ccccc2n(CC(=O)c2ccc(Br)cc2)c1=O	i	i	i	i	i	i
O=C(Nc1nc2c(ccc3ccccc32)s1)c1ccco1	15µM	?	nt	i	i	nt
COc1ccc(CNC(=O)/C=C\c2ccc3[nH]cc(CCN(C)C)c3c2)cc1	35µM	nt	nt	nt	i	nt
CCOc1ccc(-c2nc3c(C#N)c[nH]n3c2NC2CCCC2)cc1	i	i	?	i	i	?
COC(=O)N[C@@H](c1cccc(F)c1)[C@]1(C(=O)OC)CCCC1=O	i	nt	nt	nt	nt	nt
CN(C)S(=O)(=O)c1ccc(NC(=O)CSc2nc3ccccc3n2-c2ccccc2)cc1	?	18.4µM	?	?	i	i
Cc1ccc2cccc(NC(=O)c3ccc(-c4ccc(Br)cc4)o3)c2n1	i	i	i	i	i	i
N#C/C(=C\c1ccc(C(=O)O)cc1)c1ccccn1	i	?	i	i	i	i
COC(=O)CCC(=O)OC1(C)C(=O)C2=CN(Cc3ccc4c(c3)OCO4)C(c3ccc(OC)cc3)=CC2=C(Br)C1=O (configuration not stated)	i	nt	i	nt	i	i
S=C(Nc1ccc(Cl)cc1)NC1CC2CCC(C1)N2Cc1ccccc1 (configuration not stated)	?	i	i	i	i	i
CC(=O)c1ccc(Nc2nc(-c3sc(C)nc3C)cs2)cc1	nt	nt	?	nt	25µM	?
O=C(NCC(c1ccco1)N1CCc2ccccc21)c1ccc([N+](=O)[O-])cc1 (configuration not stated)	?	i	i	i	?	i
Cc1nc([N+](=O)[O-])c(C(=O)OCc2ccccc2Br)n1C	i	?	i	i	i	i
CN(C)CCCNC(=O)C[C@H]1C[C@H](C(=O)N2CCCCC2)[C@@]2(CCc3ccccc3)c3[nH]c4ccc(Cl)cc4c3CCN2C1=O	nt	nt	12.6µM	nt	?	14.1µM
COc1cccc(Cn2c(-c3nonc3NC(C)=O)nc3ccccc32)c1	?	i	i	i	i	i
CN(C)CCCNC(=O)C[C@H]1C[C@H](C(=O)N2CCCCC2)[C@@]2(C)c3[nH]c4ccc(Cl)cc4c3CCN2C1=O	i	nt	i	nt	i	i
CCC(=O)Nc1cccc(NC(=S)NC(=O)c2ccccc2)c1	i	?	i	44.7µM	i	i
Cc1cnc(-n2ncc(C(=O)NCCN3CCOCC3)c2C2CC2)nc1-c1cccs1	nt	nt	i	nt	i	i
CC1=NC(Nc2nc(C)c3ccccc3n2)=NC(C)(C)C1	?	i	nt	25.1µM	i	nt
CC(=O)NC(=S)Nc1ccc(NC(=S)NC(=O)/C=C/c2ccco2)cc1	i	?	i	18µM	i	i
CCCS(=O)(=O)N1CCN(Cc2ccc3c(c2)c2ccccc2n3CC)CC1	10µM	?	?	i	?	?
